Reference: ChEMBL document CHEMBL3433997, “St. Jude Leishmania screening dataset” (2016)

Key:
Type in all cases: functional
[1] = biological target: Solute carrier family 2, facilitated glucose transporter member 1 (Homo sapiens) (UniProt P11166); experiment: ST_JUDE_LEISH: Cytotoxicity at 2uM final concentration against transgenic Leishmania Mexicana promastigotes LmGLUT1 that are glucose transport deficient and complemented with the human glucose transporter GLUT1. Activity is measured by DNA content using SYBR green in vitro
Chain of Solute carrier family 2, facilitated glucose transporter member 1 (Homo sapiens) (P11166 whole entry): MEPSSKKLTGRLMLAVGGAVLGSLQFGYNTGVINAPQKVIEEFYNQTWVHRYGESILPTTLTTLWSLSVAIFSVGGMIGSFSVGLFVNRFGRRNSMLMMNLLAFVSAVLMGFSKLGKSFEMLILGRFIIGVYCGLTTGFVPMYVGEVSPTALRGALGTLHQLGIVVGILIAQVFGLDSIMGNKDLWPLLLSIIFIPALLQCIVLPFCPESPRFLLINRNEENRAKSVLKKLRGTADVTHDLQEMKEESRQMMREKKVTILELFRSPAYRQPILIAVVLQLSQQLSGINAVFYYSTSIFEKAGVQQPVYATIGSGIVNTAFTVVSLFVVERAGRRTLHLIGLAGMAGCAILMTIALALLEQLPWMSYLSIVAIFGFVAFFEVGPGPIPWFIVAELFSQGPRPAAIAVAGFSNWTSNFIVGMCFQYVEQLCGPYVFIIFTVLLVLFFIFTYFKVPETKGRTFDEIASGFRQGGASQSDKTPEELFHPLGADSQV

[2] = biological target: Hexose transporter 1 (Plasmodium falciparum) (UniProt O97467); experiment: ST_JUDE_LEISH: Cytotoxicity at 2uM final concentration against transgenic Leishmania Mexicana promastigotes LmPfHT that are glucose transport deficient and complemented with the Plasmodium falciparum hexose transporter. Activity is measured by DNA content using SYBR green in vitro
[3] = biological target: Glucose transporter (Leishmania mexicana) (UniProt O61059); experiment: ST_JUDE_LEISH: Cytotoxicity at 2uM final concentration against transgenic Leishmania Mexicana promastigotes LmGT2 that are glucose transport deficient and complemented with the L. Mexicana glucose transporter 2. Activity is measured by DNA content using SYBR green in vitro

SMILES | inhibition [1] | inhibition [2] | inhibition [3]
CCOCCCNc1nc2cc(OC)c(OC)cc2c2nc(-c3ccccc3)nn12 | 1.59% | 2.14% | -2.64%
Oc1cc(NC[C@@H]2CCC[C@@H]2NCc2ccc(Cl)c(Cl)c2)nc2ccccc12 | 9.21% | 8.79% | 7.45%
Cc1nnc2c(NC(=O)NC3CCCC3)cc3cc(-c4ccc(CN(C)C)cc4)ccc3n12 | 0.94% | 1.31% | 0.22%
CCc1nnc2sc(-c3cccc(NC(=O)c4ccc(C)c([N+](=O)[O-])c4)c3)nn12 | 7.69% | 3.97% | 2.48%
Oc1ccc2c(CNC3CCCCC3)c(O)ccc2c1CNC1CCCCC1 | -0.71% | 0.24% | 0.34%
Cc1cc(Cl)ccc1OC(C)C(=O)N1CCc2ccccc21 (stereo unspecified) | -3.17% | 0.81% | -0.66%
CC(C)CCN1CCC(Oc2ccc(NC(=O)c3ccc(F)cc3)cc2Cl)CC1 | -2.57% | -4.4% | 0.92%
CC1(C)[C@H]2CC[C@@H](CNc3nc(NCCc4c[nH]cn4)nc(NCc4cc(F)ccc4F)n3)[C@@H]1C2 | 4.07% | 0.62% | 1.36%
CC(C)C1C(=O)N(S(C)(=O)=O)C2CCN(C(=O)c3ccc(CN4CCCCC4)c([N+](=O)[O-])c3)C12 (stereo unspecified) | 3.87% | 4.49% | -1.4%
Clc1ccc(CNCCCCCCCNCc2ccc(Cl)c(Cl)c2)cc1Cl | -1.86% | -1.24% | -0.86%
c1cc(CNCc2ccc3c(c2)OCO3)cc(-c2cccc(CNc3ccc4ncccc4c3)c2)c1 | 0.81% | 1.4% | -0.38%
CC1(C)CC(=O)c2c(O)cc(OCc3ccncc3)cc2O1 | 2.92% | 0.56% | 0.66%
CCc1ccnc2c(N3CCCC3=O)cc(C(=O)N[C@@H](Cc3ccccc3)[C@H](O)CNC3CCOCC3)cc12 | 3.63% | 0.4% | 0.64%
Cn1cncc1CCCN(Cc1ccc(-c2ccc(C(F)(F)F)cc2)cc1)C(=O)Cn1c(CCc2cccc(F)c2F)cc(=O)c2cccnc21 | 2.28% | 2.54% | 1.5%
CC(C)(C)c1ccc(CN(C[C@@H](O)CNS(=O)(=O)c2cc(Cl)cc(Cl)c2)C(C)(C)C)cc1 | 0.82% | 0.36% | -0.02%
COc1cc(Cc2cnc(N)nc2N)ccc1OCc1cccc(Oc2ccccc2)c1 | 2.15% | 1.48% | 0.19%
Cc1cccc2nc(-c3ccc(-c4cccc(NC(=O)Nc5ccsc5)c4)cc3)[nH]c12 | 1.48% | 0.08% | -1.47%
CCOc1ccc(-c2nonc2NC(=O)c2ccccc2F)cc1OCC | -0.17% | 1% | 1.47%
CN1CCC(N2CCN(Cc3cccc(-c4ccc(-c5nc6ccccc6[nH]5)cc4)c3)CC2)CC1 | 2.84% | 1.99% | 0.07%
COc1ccc2cc(C(=O)NC3CCC(CCN4CCc5cc(C#N)ccc5C4)CC3)[nH]c2c1 (stereo unspecified) | 3.48% | 0.58% | 3.6%
O=C(CCN(Cc1ccco1)c1nc(-c2ccc(F)cc2)nc2ccccc12)NC1CC1 | 4.96% | 1.65% | 9.67%
CC(C)(C)c1cc(NC2CC2)nc(-c2ccccn2)n1 | 1.4% | 3.18% | 4.03%
CN(C)C(=O)C(CC(=O)NCc1ccccc1Cl)N(C)C.CN(C)C(=O)CC(C(=O)NCc1ccccc1Cl)N(C)C (stereo unspecified) | 3.97% | 4.82% | 4.89%
Nc1c2c(nc3ccc(C(=O)Nc4ccccc4)cc13)CCCC2 | 4.09% | 3.96% | 3.87%

SMILES | inhibition [1] | inhibition [2] | inhibition [3]
COc1ccc(CNc2ccc3nc(N)nc(N)c3c2)cc1 | -2.31% | 1.62% | -1.87%
Nc1nc(N)c(-c2ccccc2)c(=O)[nH]1 | 4.51% | 3.54% | 1.16%
COc1cc(-c2cc(-c3ccc(OCCN(C)C)cc3)[nH]c2-c2ccncc2)ccc1Cl | 0.75% | 0.72% | 2.28%
COc1cc2c(cc1S(=O)(=O)c1ccc(NC(=O)c3ccc4ccccc4c3)cc1)CCN(C)CC2 | 1.64% | 0.19% | -0.44%
Cc1cc(N/N=C/c2cccc([N+](=O)[O-])c2)c2ccccc2n1 | 1.39% | 1.27% | 4.98%
CN(C)c1ccc(-c2csc(C(=O)NC3CCCCN(Cc4ccc(C(C)(C)C)cc4)C3)c2)cc1 (stereo unspecified) | -1.22% | -0.61% | 1.96%
CCCCCCCOc1ccc(NC(=O)Nc2ccc(Cn3ncc(N4CCCNCC4)c(Cl)c3=O)cc2)cc1 | -2.91% | -0.57% | -1.59%
CC1(C)N=C(N)N=C(N)N1O | -0.13% | 1.38% | 0.94%
O=C(NCC1CCC(CNCCc2ccccc2)CC1)Nc1ccc(Cl)c(Cl)c1 (stereo unspecified) | -0.7% | -1.96% | -2.11%
CCc1ccc(NC(=O)c2ccc(CN3CCCN(CCC(C)C)CC3)cc2)cc1 | 7.61% | 4.69% | 5.85%
CC(C)CNC(=O)c1cncc(-c2cccc(CNC3Cc4ccccc4C3)c2)c1 | 10.7% | 6.1% | 6.4%
O=C(Nc1ccc(C(=O)OCC2CCCN3CCCCC23)cc1)c1ccc([N+](=O)[O-])cc1 (stereo unspecified) | -1.57% | 0.57% | 0.99%
Cc1cc(N[C@@H](Cc2ccccc2)C(=O)NCc2cccc(F)c2)nc(NCCc2cccnc2)n1 | 10.4% | 12.9% | 12.3%
Cc1ccccc1OCCCN1CCN(CC(c2ccc(F)cc2)N2CCN(C(C)C)CC2)CC1 (stereo unspecified) | 13.1% | 12.5% | 14.9%
CCN(CC)CCN(Cc1ccc(-c2ccc(Cl)s2)cc1)C(=O)Cn1c(CCc2cccc(F)c2F)nc(=O)c2ccccc21 | 3.75% | 3.7% | 2.15%
COc1ccc2c(N/N=C/c3cccc([N+](=O)[O-])c3)ccnc2c1 | -2.24% | -3.16% | -0.29%
CCOc1ccc(N2CCN(CCCCNC(=O)c3ccc(NC(=O)c4ccc(Cl)cc4)cc3)CC2)c(OCC)c1 | 1.06% | 1.88% | 2.35%
CC(=O)N(C)c1cccc(C(=O)Nc2cccc(-c3ccc(-c4nc5cc(C(F)(F)F)ccc5[nH]4)cc3)c2)c1 | 4.32% | 4.03% | 4.63%
O=C(CCNc1ccnc(NCC2CCCCC2)n1)Nc1ccccc1 | 7.25% | 5.25% | 3.46%
COc1cc2c(cc1OCCN1CCC(N3CCCCC3)CC1)N(C(=O)/C=C/c1ccccc1OC(F)(F)F)CC2 | 2.32% | 5.04% | 3.58%
CN1CCN(c2ccnc3cc4c(cc23)N(C(=O)Nc2ccc(-c3ccncc3)c3ccccc23)CC4)CC1 | 3.02% | 2.26% | 3.35%
CC1(C)CCCN(C(=O)c2cccc(-n3nc(-c4ccc(Cl)cc4)cc3N)c2)C1 | 2.79% | 1.98% | 2.07%
CCCCCCN1CCC(NCc2ccc(C)cc2)CC1 | 12.6% | 16% | 17.6%
CCN(CC)CCNc1ccc(Nc2ccnc3cc4ccccc4cc23)cc1 | 0.35% | -0.38% | 3.92%

SMILES | inhibition [1] | inhibition [2] | inhibition [3]
S=C(NN=Cc1ccccn1)NC1CC2C=CC1C2 (stereo unspecified) | 10% | 13.6% | -1.49%
O=C(Nc1ccc(-c2nc3ccccc3[nH]2)cc1)c1ccc([N+](=O)[O-])s1 | 5.3% | 7.89% | 3.02%
Oc1ccc(-c2ccccc2)cc1CN1CCCCCC1 | 1.18% | 2.49% | 1%
CCN(CC)S(=O)(=O)c1ccc(Cl)c(C(=O)Nc2ccc3nc(C)sc3c2)c1 | -2.24% | -0.92% | -1.58%
COc1ccc(NC(=O)/C=C/c2ccc(Oc3ccccc3Cl)c([N+](=O)[O-])c2)cc1OCCN(C(C)C)C(C)C | -0.7% | -0.91% | -1.59%
CC(C)(C)OC(=O)c1c(NC(=O)/C=C/c2ccc(O)c(O)c2)sc2c1CCCC2 | -1.88% | -1.04% | -0.95%
C=CCOC(=O)N1CCC(CNCc2cccc(-c3ccc(-c4nc5ccccc5[nH]4)s3)c2)C1 (stereo unspecified) | 1.51% | 1.79% | 1.26%
CC(=O)c1cccc2[nH]c(C(=O)NC3CCC(CCN4CCc5ccc(C#N)cc5C4)CC3)cc12 (stereo unspecified) | 4.5% | 4.09% | 2.51%
Cc1cc(Cl)c(Cl)cc1NC(=O)Nc1cccc(C(F)(F)F)c1 | 1.27% | -0.59% | -0.28%
O=C(CSc1nc(-c2ccccc2Cl)ns1)Nc1cccc(Cl)c1 | 1.59% | 1.79% | 0.35%
COc1cc(NC(=O)c2sc(-c3ccc(Cl)cc3)cc2NC(=O)CN2CC[C@@H](O)C2)ccc1OCCN1CCCC1 | 23.1% | 15.1% | 4.88%
CN(Cc1cccc(F)c1)C1CCN(c2cc(NC(=O)c3cccc(F)c3)ccn2)CC1 | 3.06% | 3.18% | 2.7%
COc1cc(CS(C)(=O)=O)ccc1Nc1nccc(-c2c(-c3cccc(NC(=O)c4c(F)cccc4F)c3)nn3ccccc23)n1 | 13.5% | 20.7% | 7.36%
Nc1ccncc1C(=O)NCCCCN1CCN(c2nsc3ccccc23)CC1 | -0.32% | 0.47% | -1.16%
CN(Cc1c(Cl)cnn1C)S(=O)(=O)c1ccc2ccccc2c1 | 5.51% | 7.25% | 5.64%
NCc1cccc(-c2ccc(CNC3CCN(Cc4ccccc4)CC3)cc2)c1 | 6.37% | 2.02% | -1.34%
CN1CCN(c2ccnc3ccc(NC(=O)Cc4ccc(-c5ccncc5)c5ccccc45)cc23)CC1 | -3.69% | 0.37% | -0.2%
CCCCCCCc1c(C)nc2ccccc2c1O | 6.82% | 6.3% | 2.82%
Cc1cccc(Cn2ccc3c4c(N)nc(N)nc4ccc32)c1 | 80.8% | 81.5% | 81.5%
O=C(Nc1ccc(CC(=O)N2CCc3cc(Cl)c(N4CCN(C/C=C/c5ccccc5)CC4)cc32)cc1)Nc1cccc([N+](=O)[O-])c1 | 1.73% | 1.25% | 1.93%
O=C(/C=C/c1ccc(Cl)c(Cl)c1)NCCCCCN1CCC(NC(=O)NC2CCCCCC2)CC1 | -0.58% | 1.53% | 0%
CCn1c(-c2nonc2N)nc2c(-c3cc4ccccc4s3)ncc(C(=O)N3CCC(N)C3)c21 (stereo unspecified) | 82.2% | 98.3% | 10.9%
O=C(NCCCCN1CCC(c2ccc3ccccc3c2)CC1)c1ccc(NC(=O)c2ccc(Cl)cc2)cc1 | 2.27% | 4.42% | 4.1%
CC(=O)Nc1cc(C(=O)Nc2cccc(-c3cccc(-c4nc5cc(C(F)(F)F)ccc5[nH]4)c3)c2)ccc1C | 7.57% | 6.52% | 1.84%
